Measurements published in PubChem BioAssay (NCATS).
Inconclusive results are not listed. Active and inactive are the calls of the source. Unless noted, calls follow the shape of the dose curve; as a rule, active = well fitted curve in the direction sought with a large enough effect; inconclusive = small, poorly fitted or top-dose-only effect, or another doubt; inactive = no such curve, though single readings can be large; an effect the other way counts as inactive or inconclusive.

Legend:
[1] = Confirmation and Secondary Assay for Modulators of Hemoglobin Beta Chain Splicing at IVS2 654 locus (AID 910);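 also: HeLa cells stably carrying EGFP split by mutant beta-globin IVS2-654 intron; % of control where 0% means no effect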
Procedure, shortened: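 Readout: per-well total peak green fluorescence (488 nm ex, 500–520 nm em) from objects 5–250 µm, reflecting correct splicing of an EGFP-654 reporter. Compounds were applied for 2 days at 37 °C to overnight-plated HeLa EGFP-654 cells; controls were DMSO and 500 nM IVS2-654 PNA.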

[2] = Confirmation and Secondary Assay for Modulators of Hemoglobin Beta Chain Splicing at IVS2 705 locus (AID 930);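 also: HeLa cells stably expressing the EGFP-705 splicing reporter; GFP fluorescence per well restored by corrected splicing of the IVS2-705 intron in EGFP; % of control where 0% means no effect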
Procedure, shortened: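 HeLa cells stably carrying EGFP interrupted by mutant beta-globin intron 2 (IVS2-705) treated 2 days at 37C with compound; 500 nM antisense PNA as control. Correct splicing read as total peak GFP intensity per well by laser-scanning cytometry.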

[3] = qHTS Assay for Lipid Storage Modulators (AID 1519; calls by dose curve); conditions: Drosophila S3 cells, BODIPY lipid droplet/cell ratio, laser cytometry, cells loaded with oleic acid; for activity change, negative = inhibition: at 57.5 µM (top of the series)
Procedure, shortened: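 Cells seeded at 5,000 per well were treated with compounds over a concentration series and loaded with oleic acid (400 uM, as added). Lipid droplet fluorescence (488 nm excitation, 500-530 nm channel) was read by laser-scanning cytometry and normalized to 20 uM Triacsin C.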

[4] = molecular target: Rap guanine nucleotide exchange factor 3 (Homo sapiens) (UniProt O95398); assay: Confirmatory qHTS for agonist of cAMP-regulated guanine nucleotide exchange factor 3 (EPAC1) (AID 1645881);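 also: EPAC1 catalysed release of BODIPY-GDP from Rap1B seen as fluorescence loss; 100% = effect of cAMP agonist control; nearly all actives have a fitted effect of over 75% in size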
[5] = molecular target: Rap guanine nucleotide exchange factor 4 (Homo sapiens) (UniProt Q8WZA2); assay: Confirmatory qHTS for agonist of cAMP-regulated guanine nucleotide exchange factor 4 (EPAC2) (AID 1645884);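 also: nucleotide exchange releases bodipy-GDP from Rap1 and this lowers its fluorescence; % is scaled to controls: 0 for no effect and ±100 for the full control effect; nearly all actives have a fitted effect of over 65% in size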
[6] = molecular target: Cytochrome P450 1A2 (Homo sapiens) (UniProt P05177); assay: p450-cyp1a2 (AID 410; calls by dose curve; also: potency is read from the fitted curve at half-maximal effect;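 as to activity change, negative = inhibition: -100% = full effect of reference inhibitor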)
Procedure, shortened: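 Inhibition was calculated relative to 57 uM furafylline (full inhibition). The reaction used human CYP1A2 at 20nM with Luciferin-ME at its Km, 100uM, driven by an NADPH-regenerating system for 60 min at room temperature.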

[7] = molecular target: Glucocorticoid receptor (Homo sapiens) (UniProt P04150); assay: GR-GFP Redistribution (AID 450;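 active = compounds whose dose series gives a full or clear partial fitted curve of increased nuclear translocation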; also: potency is read from the fitted curve at half-maximal effect); conditions: U2OS GR-GFP nuclear translocation, laser cytometry, 2 h
[8] = molecular target: Mitogen-activated protein kinase 10 (Mus musculus) (UniProt Q61831); assay: JNK3 AlphaScreen Assay (AID 530; active = well fitted curve in either direction with a large enough effect, not every such curve was filed as active;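 also: kinase came from lysate of stimulated human HepG2 cells; signal reports phosphorylation of biotinylated GST-cJun 1-79 at Ser73 with 10 µM ATP; % is scaled to controls: 0 for no effect and ±100 for the full control effect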)
Procedure, shortened: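 Room-temperature AlphaScreen kinase assay; pre-activated HepG2 lysate as JNK3 source, biotin-GST-cJun(1-79) substrate, 10 uM ATP, compound 15 min preincubation.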

[9] = molecular target: Lysosomal acid glucosylceramidase (Homo sapiens) (UniProt P04062); assay: Glucocerebrosidase-p2 (AID 348; in the data active = potency below about 10 µM; also: potency is read from the fitted curve at half-maximal effect); conditions: purified GBA, blue fluorogenic substrate, 40 min
Procedure, shortened: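 Compounds titrated from 0.6 nM upwards against 0.2 nM enzyme in pH 5.9 citric acid/KH2PO4, taurocholate, tween-20; blue fluorogenic substrate 80 uM, 40 min room temperature, stopped and read Ex 365/Em 440 for AC50.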

[10] = AP1 Signaling Pathway (AID 357; active = well fitted curve in either direction with a large enough effect, not every such curve was filed as active;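 also: ME-180 reporter cells stimulated with EGF at its EC50 level; % is scaled to controls: 0 for no effect and ±100 for the full control effect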); conditions: ME-180 AP-1-bla reporter, EGF-induced, beta-lactamase ratio, 5 h; at 7.69 µM (top of the series) unless noted
Procedure, shortened: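 AP-1-bla ME-180 cells, Opti-MEM + 0.5% dialyzed FBS, plated overnight 37 °C. Cpd titration + EC50 EGF, 5 h 37 °C. CCF4 2.5 h RT; ex 405, em 460/530 ratio → %activity, AC50.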

[11] = NFAT Signaling Pathway (AID 444; active = well fitted curve in either direction with a large enough effect, not every such curve was filed as active;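 also: carbachol stimulus at about its EC50 of 1 µM final; % is scaled to controls: 0 for no effect and ±100 for the full control effect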); conditions: Jurkat NFAT-bla M1, carbachol, beta-lactamase ratio, 5 h; at 7.69 µM (top of the series) unless noted
Procedure, shortened: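 Read-out: CCF4 FRET ratio (460 nm/530 nm) after 1 h RT dye loading, used for %activity and AC50 from titration series. Cells: Jurkat NFAT-β-lactamase/M1 line, treated with compound plus 1 uM carbachol for 5 h, 37 °C.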

[12] = Stat Signaling Pathway (AID 446; active = well fitted curve in either direction with a large enough effect, not every such curve was filed as active;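 also: ME-180 cervical cancer cells given 40 pM IL-6 alongside compound; SIE-controlled beta-lactamase reporter measured as 460/530 nm FRET emission ratio; % is scaled to controls: 0 for no effect and ±100 for the full control effect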); conditions: ME-180 (cervical carcinoma) SIE beta-lactamase reporter, IL-6 stimulated, 5 h; at 7.69 µM (top of the series) unless noted
Procedure, shortened: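 IL-6/STAT signaling read in ME-180 cells via an SIE beta-lactamase reporter. Stimulus was 40 pM IL-6 (its AC50) for 5 hrs, so both activation and inhibition register.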

[13] = molecular target: Glucocorticoid receptor (Homo sapiens) (UniProt P04150); assay: GR-EFC Redistribution (AID 451; calls by dose curve; also: potency is read from the fitted curve at half-maximal effect); conditions: CHO-K1 GR-EFC translocation, beta-gal luminescence, 2 h
Procedure, shortened: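 Translocation of GR-ED fusion to nuclear EA restores b-gal, read by luminescence after 1 h room-temperature detection. Engineered CHO-K1 biosensor cells, 1,000/well, exposed 2 h at 37 C to titrations up to 46 uM final.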

[14] = molecular target: Cytochrome P450 3A4 (Homo sapiens) (UniProt P08684); assay: qHTS Assay for Activators of Cytochrome P450 3A4 (AID 885); also: nearly all actives have a fitted effect of over 65% in size
Procedure, shortened: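 Quantitative HTS format: compounds preincubated with 20nM human CYP3A4 and Luciferin-PPXE substrate at KM, reaction started by NADPH regeneration, stopped after 60 min, luciferase luminescence read 20 min later.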

[15] = molecular target: Dual specificity protein kinase CLK4 (Homo sapiens) (UniProt Q9HAZ1); assay: qHTS Assay for Inhibitors of CDC-like Kinase 4 (Kinase-Glo Assay) (AID 1770); also: nearly all actives have a fitted effect of over 65% in size; also: potency is read from the fitted curve at half-maximal effect
Procedure, shortened: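 Recombinant human Clk4 (25 nM) phosphorylated RS repeat peptide (100 uM) with 1 uM ATP in Tris pH 7.5/MgCl2/EGTA/DTT/Triton buffer for 4.5 h at room temperature. Residual ATP was quantified by Kinase-Glo luciferase luminescence.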

[16] = molecular target: Dual specificity protein kinase CLK4 (Homo sapiens) (UniProt Q9HAZ1); assay: qHTS Assay for Inhibitors of CDC-like Kinase 4 (ADP-Glo Assay) (AID 1771); also: nearly all actives have a fitted effect of over 70% in size; also: potency is read from the fitted curve at half-maximal effect
Procedure, shortened: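 Kinase reaction: Clk4 at 25 nM, RS repeat peptide substrate at 100 uM, ATP at 1 uM, 1 hr, room temperature. Product ADP detected as luciferase signal via ADP-Glo.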

[17] = molecular target: Dual specificity protein kinase CLK4 (Homo sapiens) (UniProt Q9HAZ1); assay: qHTS Assay for Inhibitors of CDC-like Kinase 4 (ADP-FP Assay) (AID 1795); also: nearly all actives have a fitted effect of over 60% in size; also: potency is read from the fitted curve at half-maximal effect
Procedure, shortened: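 Recombinant human Clk4 (6.25 nM) phosphorylated RS repeat peptide (100 uM) with 1 uM ATP in Tris pH 7.5/MgCl2/EGTA/DTT/Triton buffer for one hour. ADP was quantified by Transcreener competitive fluorescence polarization against an ADP calibration curve.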

[18] = molecular target: Ubiquitin carboxyl-terminal hydrolase 1 (Homo sapiens) (UniProt O94782); assay: Inhibitors of USP1/UAF1: Pilot qHTS (AID 504865);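 also: rhodamine fluorescence freed from ubiquitin-rhodamine substrate followed over time; top concentration of the series differs between compounds; % is scaled to controls: 0 for no effect and ±100 for the full control effect; nearly all actives have a fitted effect of over 35% in size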
Procedure, shortened: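 USP1/UAF1 complex (1nM) preincubated with compound 15 min at room temperature, then Ub-Rho substrate (150nM final) added. Fluorescence read kinetically at 480/540 nm, 6 reads every 60 seconds. Buffer: 50mM HEPES pH 7.8, 0.5mM EDTA, 0.1 mg/ml BSA, 1mM TCEP, 0.01% Tween-20.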

[19] = molecular target: 3',5'-cyclic-AMP phosphodiesterase 4B (Homo sapiens) (UniProt Q07343); assay: qHTS Assay for Inhibitors of PDE-IV (AID 607; active = well fitted activation curve with a large enough effect in the main read-out, with a control signal flat, not every such curve was filed as active; also: % of control where 0% means no effect)
Procedure, shortened: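 Live HEK293 cells with a modified cyclic nucleotide-gated (CNG) channel report intracellular cAMP via membrane-potential dye fluorescence (ex 535/em 590 nm). Endogenous PDE-IV was targeted. Compounds were tested at up to 22.9 uM final; RO 20-1724 100 uM served as control.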

[20] = molecular target: Cytochrome P450 3A4 (Homo sapiens) (UniProt P08684); assay: qHTS Assay for Inhibitors and Substrates of Cytochrome P450 3A4 (AID 884); also: % is scaled to controls: 0 for no effect and ±100 for the full control effect; nearly all actives have a fitted effect of over 50% in size
Procedure, shortened: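 20 nM human CYP3A4 with 25 uM Luciferin-PPXE (at KM) in 200 mM KPO4, preincubated 10 min with compound; NADPH regeneration started a 60 min RT reaction. Luciferin detected by luminescence, normalized to 57 uM ketoconazole as full inhibition.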

[21] = measured here: cell count channel max response
[22] = measured here: lipid channel max response

Chain of 3',5'-cyclic-AMP phosphodiesterase 4B (Homo sapiens) (Q07343 whole entry, looked up): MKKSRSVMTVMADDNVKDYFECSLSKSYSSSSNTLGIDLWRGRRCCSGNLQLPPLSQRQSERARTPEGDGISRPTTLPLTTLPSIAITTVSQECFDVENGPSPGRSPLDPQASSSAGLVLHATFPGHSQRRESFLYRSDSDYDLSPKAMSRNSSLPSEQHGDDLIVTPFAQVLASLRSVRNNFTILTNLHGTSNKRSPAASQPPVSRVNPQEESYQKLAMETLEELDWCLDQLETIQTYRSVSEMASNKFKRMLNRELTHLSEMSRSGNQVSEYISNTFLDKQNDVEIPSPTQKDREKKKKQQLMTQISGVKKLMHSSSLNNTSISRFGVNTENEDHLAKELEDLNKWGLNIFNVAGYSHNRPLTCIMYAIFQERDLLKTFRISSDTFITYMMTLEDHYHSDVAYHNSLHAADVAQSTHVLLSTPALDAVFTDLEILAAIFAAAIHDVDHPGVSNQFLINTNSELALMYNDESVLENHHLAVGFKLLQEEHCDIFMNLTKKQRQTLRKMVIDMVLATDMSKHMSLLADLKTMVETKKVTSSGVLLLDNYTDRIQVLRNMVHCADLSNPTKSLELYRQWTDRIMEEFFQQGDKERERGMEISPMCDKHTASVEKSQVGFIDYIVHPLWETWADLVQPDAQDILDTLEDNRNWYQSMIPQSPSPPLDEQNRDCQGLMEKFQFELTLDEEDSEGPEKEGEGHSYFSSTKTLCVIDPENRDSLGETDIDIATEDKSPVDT
Chain of Ubiquitin carboxyl-terminal hydrolase 1 (Homo sapiens) (O94782 whole entry, looked up): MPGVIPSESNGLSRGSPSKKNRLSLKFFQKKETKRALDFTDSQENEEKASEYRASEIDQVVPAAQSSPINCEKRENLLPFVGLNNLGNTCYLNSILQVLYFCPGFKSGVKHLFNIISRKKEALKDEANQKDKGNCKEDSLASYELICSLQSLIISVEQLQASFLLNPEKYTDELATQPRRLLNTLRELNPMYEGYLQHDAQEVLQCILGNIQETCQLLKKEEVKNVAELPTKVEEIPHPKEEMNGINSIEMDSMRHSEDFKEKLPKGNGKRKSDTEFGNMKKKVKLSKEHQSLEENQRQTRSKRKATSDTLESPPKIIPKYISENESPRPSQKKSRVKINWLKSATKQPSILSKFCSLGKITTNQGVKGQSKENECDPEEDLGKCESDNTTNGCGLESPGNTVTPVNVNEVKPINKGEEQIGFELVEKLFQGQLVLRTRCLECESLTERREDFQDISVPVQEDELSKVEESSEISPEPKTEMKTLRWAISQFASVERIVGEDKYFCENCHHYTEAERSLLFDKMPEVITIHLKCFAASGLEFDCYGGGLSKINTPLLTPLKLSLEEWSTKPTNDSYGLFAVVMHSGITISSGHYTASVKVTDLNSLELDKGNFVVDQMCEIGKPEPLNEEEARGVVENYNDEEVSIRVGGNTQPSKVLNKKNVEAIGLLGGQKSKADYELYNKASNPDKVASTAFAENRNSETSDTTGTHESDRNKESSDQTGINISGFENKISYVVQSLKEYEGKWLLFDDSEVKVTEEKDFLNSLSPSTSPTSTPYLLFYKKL
Chain of Cytochrome P450 3A4 (Homo sapiens) (P08684 whole entry, looked up): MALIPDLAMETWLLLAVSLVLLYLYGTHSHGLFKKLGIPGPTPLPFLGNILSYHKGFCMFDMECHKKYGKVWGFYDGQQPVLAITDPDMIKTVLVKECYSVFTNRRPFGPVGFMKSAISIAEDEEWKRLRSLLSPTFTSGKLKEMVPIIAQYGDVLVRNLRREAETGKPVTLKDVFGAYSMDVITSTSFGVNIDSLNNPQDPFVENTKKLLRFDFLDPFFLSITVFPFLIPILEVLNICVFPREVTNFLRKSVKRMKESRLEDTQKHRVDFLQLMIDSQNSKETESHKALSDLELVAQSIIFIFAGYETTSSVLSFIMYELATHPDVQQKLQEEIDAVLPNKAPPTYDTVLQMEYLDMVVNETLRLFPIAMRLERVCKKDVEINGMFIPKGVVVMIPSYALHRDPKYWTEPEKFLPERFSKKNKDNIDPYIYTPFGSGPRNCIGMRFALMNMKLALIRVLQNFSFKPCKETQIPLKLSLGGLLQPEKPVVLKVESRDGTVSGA
Chain of Dual specificity protein kinase CLK4 (Homo sapiens) (Q9HAZ1 whole entry, looked up): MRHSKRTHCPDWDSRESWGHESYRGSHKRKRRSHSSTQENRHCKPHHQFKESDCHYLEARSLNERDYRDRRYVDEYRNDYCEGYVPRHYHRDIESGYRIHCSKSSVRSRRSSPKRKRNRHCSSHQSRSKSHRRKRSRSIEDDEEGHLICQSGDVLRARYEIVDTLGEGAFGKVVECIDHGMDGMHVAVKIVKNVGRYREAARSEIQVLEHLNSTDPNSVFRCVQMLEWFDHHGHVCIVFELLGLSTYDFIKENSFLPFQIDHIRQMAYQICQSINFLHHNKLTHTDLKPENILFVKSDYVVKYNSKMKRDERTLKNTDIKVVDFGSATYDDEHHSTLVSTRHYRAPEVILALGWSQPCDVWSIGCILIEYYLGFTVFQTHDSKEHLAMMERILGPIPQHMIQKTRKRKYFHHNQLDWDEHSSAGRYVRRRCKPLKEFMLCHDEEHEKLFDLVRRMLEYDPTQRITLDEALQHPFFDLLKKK
Chain of Glucocorticoid receptor (Homo sapiens) (P04150 whole entry, looked up, the tested form may be a part): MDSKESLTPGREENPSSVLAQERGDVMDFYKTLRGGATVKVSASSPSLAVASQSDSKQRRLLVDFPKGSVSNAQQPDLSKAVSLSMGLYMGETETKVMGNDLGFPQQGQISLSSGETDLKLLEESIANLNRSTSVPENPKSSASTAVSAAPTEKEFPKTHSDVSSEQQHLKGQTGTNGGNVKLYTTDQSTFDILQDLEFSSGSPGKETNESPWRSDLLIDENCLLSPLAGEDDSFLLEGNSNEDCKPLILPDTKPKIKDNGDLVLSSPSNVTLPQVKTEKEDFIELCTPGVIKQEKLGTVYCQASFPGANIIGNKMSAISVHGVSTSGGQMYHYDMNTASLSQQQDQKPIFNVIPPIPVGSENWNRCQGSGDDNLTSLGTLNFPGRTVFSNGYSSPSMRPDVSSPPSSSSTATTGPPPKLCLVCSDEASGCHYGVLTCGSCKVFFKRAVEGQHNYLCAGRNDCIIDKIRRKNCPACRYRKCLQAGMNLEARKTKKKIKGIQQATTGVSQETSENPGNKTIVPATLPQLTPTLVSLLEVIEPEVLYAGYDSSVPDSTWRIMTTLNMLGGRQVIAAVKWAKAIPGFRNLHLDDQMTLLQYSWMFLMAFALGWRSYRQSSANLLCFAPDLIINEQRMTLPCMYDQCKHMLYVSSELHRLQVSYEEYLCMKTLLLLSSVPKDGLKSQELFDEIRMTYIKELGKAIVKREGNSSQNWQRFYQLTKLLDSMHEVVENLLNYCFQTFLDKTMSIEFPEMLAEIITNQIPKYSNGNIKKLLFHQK
Chain of Cytochrome P450 1A2 (Homo sapiens) (P05177 whole entry, looked up): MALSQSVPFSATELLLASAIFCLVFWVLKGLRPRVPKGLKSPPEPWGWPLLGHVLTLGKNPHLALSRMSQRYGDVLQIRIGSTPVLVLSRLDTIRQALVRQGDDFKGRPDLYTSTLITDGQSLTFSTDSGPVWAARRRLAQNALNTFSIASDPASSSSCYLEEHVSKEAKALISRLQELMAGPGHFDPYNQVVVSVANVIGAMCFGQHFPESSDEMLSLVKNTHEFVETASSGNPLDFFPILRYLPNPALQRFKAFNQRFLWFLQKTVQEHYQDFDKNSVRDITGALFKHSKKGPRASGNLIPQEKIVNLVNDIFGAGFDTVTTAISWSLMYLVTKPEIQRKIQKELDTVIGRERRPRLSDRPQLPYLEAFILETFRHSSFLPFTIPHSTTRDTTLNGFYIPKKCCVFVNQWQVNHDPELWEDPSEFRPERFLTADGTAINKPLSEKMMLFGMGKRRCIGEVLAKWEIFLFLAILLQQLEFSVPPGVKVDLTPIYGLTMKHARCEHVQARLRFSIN
Chain of Lysosomal acid glucosylceramidase (Homo sapiens) (P04062 whole entry, looked up): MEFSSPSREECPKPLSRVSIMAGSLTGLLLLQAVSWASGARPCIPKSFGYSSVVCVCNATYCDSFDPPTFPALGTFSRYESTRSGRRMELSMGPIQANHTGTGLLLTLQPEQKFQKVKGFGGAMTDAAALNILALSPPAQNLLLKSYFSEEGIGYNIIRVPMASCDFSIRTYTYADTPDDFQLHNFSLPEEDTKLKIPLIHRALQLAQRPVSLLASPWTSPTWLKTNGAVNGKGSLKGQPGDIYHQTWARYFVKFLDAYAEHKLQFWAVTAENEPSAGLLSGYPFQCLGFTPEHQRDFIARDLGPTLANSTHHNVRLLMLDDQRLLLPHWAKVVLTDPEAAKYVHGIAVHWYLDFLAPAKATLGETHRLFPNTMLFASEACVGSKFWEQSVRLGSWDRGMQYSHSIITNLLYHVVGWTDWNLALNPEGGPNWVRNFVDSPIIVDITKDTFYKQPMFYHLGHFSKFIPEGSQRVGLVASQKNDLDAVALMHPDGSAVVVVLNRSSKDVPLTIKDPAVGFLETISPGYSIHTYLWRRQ

Cc1cccc2c3c(ccc12)C1=C(C(=O)C3=O)C(C)CO1 (configuration not stated)
20.4%: max response [3, 22]
9.52%: max response [3, 21]
inactive: Potency [1] | outcome [2] | activity change, negative = inhibition [3] 8.95% | Potency [4] | Potency [5]

COc1cc2c3cc1Oc1c(OC)c(OC)cc4c1[C@@H](Cc1ccc(O)c(c1)Oc1ccc(cc1)C[C@@H]3N(C)CC2)N(C)CC4
inactive: Potency [6] | Potency [7] > 46 µM | Potency [8] | activity change, negative = inhibition [3] 6.85%
29.4%: max response [3, 22]
20.8%: max response [3, 21]

COc1ccccc1-c1ccc2ncnc(NCc3ccccc3)c2c1
-27.8%: max response [3, 22]
inactive: Potency [9] > 11.4 µM | activity change, negative = inhibition [10] -25.6% | activity change, negative = inhibition [11] 0.253% | activity, negative = inhibition [12] -8.43% | Potency [7] > 46 µM | Potency [13] > 46 µM | Potency [8] | Potency [14] | activity change, negative = inhibition [3] -15.2% | Potency [18]
active: Potency [6] 2 µM | Potency [15] 3.98 µM | Potency [16] 6.31 µM | Potency [17] 2.82 µM
-12.6%: max response [3, 21]

COCCn1c(=O)c(-c2cccc(C#N)c2)nc2cnc(N3CCN(C)CC3)nc21
inactive: Potency [9] > 11.4 µM | activity change, negative = inhibition [10] -14.7% | activity change, negative = inhibition [11] 0.13% | activity, negative = inhibition [12] -4.72% | Potency [7] > 9.22 µM | Potency [13] > 46 µM | Potency [8] | Potency [19] | activity change, negative = inhibition [3] 6.64% | Potency [15] | Potency [16] | Potency [17] | Potency [18]
active: Potency [6] 15.8 µM
18.2%: max response [3, 21]
22.5%: max response [3, 22]

COc1cccc(-c2ccc3ncnc(NCCNC(C)=O)c3c2)c1
inactive: Potency [9] > 11.4 µM | activity change, negative = inhibition [10] -19.2% | activity change, negative = inhibition [11] 21% | activity, negative = inhibition [12] 11% | Potency [7] > 46 µM | Potency [13] > 46 µM | Potency [8] | Potency [19] | Potency [14] | activity change, negative = inhibition [3] -2.84% | Potency [18]
-13.2%: max response [3, 21]
active: Potency [6] 3.16 µM | Potency [15] 0.355 µM | Potency [16] 0.447 µM | Potency [17] 0.282 µM
-16.4%: max response [3, 22]

N#CCCn1c(=O)c(-c2cc(F)cc(F)c2)nc2cnc(Oc3ccccc3)nc21
active: Potency [6] 2 µM
inactive: Potency [9] > 11.4 µM | activity change, negative = inhibition [10] -18% | activity change, negative = inhibition [11] 1.84% | activity, negative = inhibition [12] -2.23% | Potency [7] > 9.22 µM | Potency [13] > 46 µM | Potency [8] | Potency [19] | activity change, negative = inhibition [3] 7.78% | Potency [15] | Potency [16] | Potency [17] | Potency [18]
17.1%: max response [3, 22]
10.8%: max response [3, 21]

C[C@@H](Oc1ccc(Oc2cnc3ccc(Cl)cc3n2)cc1)C(=O)O
-7.54%: max response [3, 21]
-6.55%: max response [3, 22]
inactive: activity change, negative = inhibition [3] -0.184%

C[n+]1cccc(C(=O)[O-])c1
inactive: Potency [20] | Potency [1] | activity change, negative = inhibition [3] 6.06% | Potency [18]
-1.12%: max response [3, 21]
2.73%: max response [3, 22]
